This is a sample that favours compounds with a hit; in the whole collection about 3.4% have one here.
EBV LMP1 NFkB: reduces LMP1-driven NF-kappaB luciferase signal; LMP1-induced NF-kappaB luciferase reporter cells, luminescence; inhibition, % at 12.5 µM; hit rate 0.69% among 350,000; AID 504558; in the data active means inhibition above about 41%; inconclusive means no clear call, values can overlap the other calls;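 further: 0% = neutral control wells and 100% = reference inhibitor control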
MITF TRPM1 inh: inhibitors of MITF-driven TRPM1 promoter in melanoma cells; SK-MEL-5 TRPM1 promoter luciferase, 24 h; inhibition, % at 12.5 µM; hit rate 0.83% among 330,000; AID 488899;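 active means mean inhibition across replicates of 60% or more, whatever share of single replicates reaches that level; inconclusive means some that reach 60%, reason not given; inactive means mean inhibition across replicates below 60%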
TROY NFkB inh: TROY signaling inhibition; Q293 LMP1-TROYcd NF-kB luciferase reporter, 4 h; inhibition, % at 10 µM; hit rate 0.98% among 360,000; AID 1347056;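 active means compounds whose plate-normalised and pattern-corrected inhibition of the luciferase reporter signal at the single screening dose is 50% or more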
TWEAK Fn14 block: inhibitors of TWEAK-Fn14 interaction signaling. TWEAK-stimulated Fn14 reporter cells, luciferase luminescence, 8 h. inhibition, % at 10 µM. hit rate 2% among 360,000; in the data active means inhibition above about 50%
Shn3 3UTR inh: Schnurri-3 reporter inhibition in Clone20 osteoblasts | inhibition, % at 12.5 µM | AID 588674 | Clone20 osteoblast Shn3 3'UTR firefly luciferase, 24 h | hit rate 0.52% among 360,000;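 active means mean inhibition of at least 75% with every replicate also reaching 75%; inconclusive means mean inhibition at least 75% but some replicate below; inactive means mean inhibition below 75%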;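 further: 0% = median of neutral control wells and 100% = pilot-screen positive control compound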
HIF-2a inh: inhibitors of HIF-2a; AID 624352; inhibition, % at 18.8 µM; hit rate 0.72% among 360,000; 786-0 RCC cells HIF-2a reporter, luciferase luminescence, overnight;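 active means inhibition of the luminescence signal of 40% or more relative to plate controls, in a single-dose primary screen at 18.75 µM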
The depositor's hits bear a star; ! = not active in a repeat.

Results for CCc1ccc(CNc2ccc3c(c2)ncn3C(C)(C)C)cc1 ?
EBV LMP1 NFkB: -25.4; MITF TRPM1 inh: -33.2; TROY NFkB inh: 66.0*; TWEAK Fn14 block: 81.6*; Shn3 3UTR inh: -15.1; HIF-2a inh: -207.8

How did COc1ccc(C(=O)NCCSc2ccccc2)cc1 do in these assays?
EBV LMP1 NFkB: -3.8; MITF TRPM1 inh: -4.0; TROY NFkB inh: 13.6; TWEAK Fn14 block: 60.7*; Shn3 3UTR inh: -33.2; HIF-2a inh: -58.7

Results for O=C(CCC(=O)NNC(=O)Nc1cccc(Cl)c1)NCc1ccccc1 ?
EBV LMP1 NFkB: 42.3*; MITF TRPM1 inh: -17.2; TROY NFkB inh: -3.8; TWEAK Fn14 block: -22.7; Shn3 3UTR inh: 0.9; HIF-2a inh: 17.7

How did C[C@H](CO)N1C[C@H](C)[C@@H](CN(C)S(=O)(=O)c2cn(C)cn2)OCc2cnnn2CCCC1=O do in these assays?
EBV LMP1 NFkB: -0.4; TROY NFkB inh: -0.3; TWEAK Fn14 block: -15.1; Shn3 3UTR inh: 1.3; HIF-2a inh: 11.1

Results for COc1cccc(-c2csc(NC(=O)Nc3ccccc3)n2)c1 ?
EBV LMP1 NFkB: 5.9; MITF TRPM1 inh: 4.9; TROY NFkB inh: 57.8*; TWEAK Fn14 block: 85.8*; Shn3 3UTR inh: -9.4; HIF-2a inh: -193.3

How did COc1ccc(S(=O)(=O)N2CCOC2CNC(=O)C(=O)NCCCN2CCCC2=O)cc1OC (stereo not drawn) do in these assays?
EBV LMP1 NFkB: -8.6; TROY NFkB inh: -5.8; TWEAK Fn14 block: -1.9; Shn3 3UTR inh: -13.4; HIF-2a inh: -14.0

What do the screens show for `c1ccc2cc(CCO[C@H]3CCCCO3)ncc2c1`?
EBV LMP1 NFkB: 26.1; MITF TRPM1 inh: -16.3; TROY NFkB inh: 10.2; TWEAK Fn14 block: 66.5*; Shn3 3UTR inh: -27.3; HIF-2a inh: -61.8

What do the screens show for `NC(=O)C1CCN(CC(=O)Nc2ccc3c(c2)OCCO3)CC1`?
EBV LMP1 NFkB: 0.6; MITF TRPM1 inh: -0.8; TROY NFkB inh: -18.8; TWEAK Fn14 block: 7.5; Shn3 3UTR inh: -4.6; HIF-2a inh: -7.7

What do the screens show for `O=[N+]([O-])c1ccc(NC(=S)NCc2ccc(F)cc2)cc1`?
EBV LMP1 NFkB: 8.7; MITF TRPM1 inh: 1.6; TROY NFkB inh: 55.6*; TWEAK Fn14 block: 36.0; Shn3 3UTR inh: 17.4; HIF-2a inh: -59.0

How did Nc1ncnc(NCc2ccccc2)c1[N+](=O)[O-] do in these assays?
EBV LMP1 NFkB: 24.4; MITF TRPM1 inh: -6.9; TROY NFkB inh: 10.8; TWEAK Fn14 block: 39.5; Shn3 3UTR inh: 6.8; HIF-2a inh: 6.8

What do the screens show for `O=C(Nc1ccc(F)c(F)c1)c1ccc(F)c(S(=O)(=O)N2CCC3(CC2)OCCO3)c1`?
EBV LMP1 NFkB: -5.5; MITF TRPM1 inh: 6.5; TROY NFkB inh: 10.1; TWEAK Fn14 block: 26.9; Shn3 3UTR inh: 84.5*; HIF-2a inh: -4.7

What do the screens show for `CN(Cc1ccccc1)C(=O)c1cccc(NC(=O)Cc2ccc([N+](=O)[O-])cc2)c1`?
EBV LMP1 NFkB: 1.5; MITF TRPM1 inh: 16.8; TROY NFkB inh: 22.8; TWEAK Fn14 block: 3.5; Shn3 3UTR inh: 88.0*; HIF-2a inh: 0.1

How did COc1ccc(OC)c(C(=O)COC(=O)c2cccnc2SC)c1 do in these assays?
EBV LMP1 NFkB: 2.8; MITF TRPM1 inh: -16.9; TROY NFkB inh: -9.6; TWEAK Fn14 block: -28.2; Shn3 3UTR inh: -16.0; HIF-2a inh: 3.4

What do the screens show for `CC(=O)Nc1cc(-c2cccc(C(=O)NCCO)c2)cn2c(-c3ccc(F)c(Cl)c3)cnc12`?
TROY NFkB inh: -17.2; TWEAK Fn14 block: -37.1; Shn3 3UTR inh: -6.0; HIF-2a inh: -7.9

How did CCOC(=O)C1=C(COCCN)NC(C)=C(C(=O)OC)C1c1ccccc1Cl (stereo not drawn) do in these assays?
EBV LMP1 NFkB: -4.3; MITF TRPM1 inh: 22.4; TROY NFkB inh: 65.6*!; TWEAK Fn14 block: 2.8; Shn3 3UTR inh: -8.2; HIF-2a inh: 5.9

How did O=C(Nc1ccc(Oc2cccc(C(F)(F)F)c2)nc1)c1ccco1 do in these assays?
EBV LMP1 NFkB: 6.2; MITF TRPM1 inh: -5.3; TROY NFkB inh: 7.7; TWEAK Fn14 block: 14.2; Shn3 3UTR inh: 15.4; HIF-2a inh: 9.2

What do the screens show for `CC/C(=C/c1ccccc1)c1cccc2[nH]c3c(OC)cccc3c12`?
EBV LMP1 NFkB: -6.8; MITF TRPM1 inh: 9.5; TROY NFkB inh: -1.0; TWEAK Fn14 block: 20.4; Shn3 3UTR inh: 85.7*; HIF-2a inh: -11.9

Results for CCCCNS(=O)(=O)c1ccc2nc(SCC(N)=O)[nH]c2c1 ?
EBV LMP1 NFkB: 3.1; MITF TRPM1 inh: -2.5; TROY NFkB inh: 2.8; TWEAK Fn14 block: -6.8; Shn3 3UTR inh: 19.3; HIF-2a inh: 9.5

How did COc1cccc(N=Nc2ccc(O)c3ncccc23)c1 do in these assays?
EBV LMP1 NFkB: 68.7*; MITF TRPM1 inh: 52.1; TROY NFkB inh: -28.3; TWEAK Fn14 block: 52.4*; Shn3 3UTR inh: 80.4; HIF-2a inh: -123.4

Results for O=C(CN(C(=O)c1csnn1)c1ccc(F)c(Cl)c1)NC1CCCC1 ?
EBV LMP1 NFkB: -3.5; MITF TRPM1 inh: 9.5; TROY NFkB inh: 6.7; TWEAK Fn14 block: 11.6; Shn3 3UTR inh: 7.1; HIF-2a inh: -0.6

What do the screens show for `Cc1cc(C)n(CC(=O)NNC(=O)CC(C)c2ccccc2)n1` (stereo not drawn)?
EBV LMP1 NFkB: -1.8; MITF TRPM1 inh: 1.3; TROY NFkB inh: 4.6; TWEAK Fn14 block: 6.7; Shn3 3UTR inh: -11.6; HIF-2a inh: 5.9

What do the screens show for `CCOC(=O)C1=NN(c2ccccc2C)C2=NC(C)=C(C(=O)OC)C(c3cccc(OC)c3)N12` (stereo not drawn)?
EBV LMP1 NFkB: 0.4; MITF TRPM1 inh: 4.8; TROY NFkB inh: 18.7; TWEAK Fn14 block: 32.7; Shn3 3UTR inh: -2.8; HIF-2a inh: -38.7

What do the screens show for `COc1ccccc1NC(=O)c1ccc(NC(=O)c2cc3c(s2)CCC3)cc1`?
EBV LMP1 NFkB: 11.4; MITF TRPM1 inh: -3.7; TROY NFkB inh: 30.7; TWEAK Fn14 block: 58.7*; Shn3 3UTR inh: 18.9; HIF-2a inh: -8.3

What do the screens show for `N#Cc1c(NC(=O)Cn2c(=O)oc3ccccc32)oc(-c2ccccc2)c1-c1ccccc1`?
EBV LMP1 NFkB: -13.0; MITF TRPM1 inh: 5.4; TROY NFkB inh: 68.1*; TWEAK Fn14 block: -14.1; Shn3 3UTR inh: -2.7; HIF-2a inh: 8.9

How did CN(C(=S)NC(=O)c1ccc(Cl)cc1)C1CCCCC1 do in these assays?
EBV LMP1 NFkB: -9.9; MITF TRPM1 inh: -11.5; TROY NFkB inh: -14.4; TWEAK Fn14 block: -1.2; Shn3 3UTR inh: -20.4; HIF-2a inh: -120.7

How did COc1cc(C(=O)N/N=C(\c2ccccc2)c2ccccn2)cc(OC)c1OC do in these assays?
EBV LMP1 NFkB: 23.1; MITF TRPM1 inh: 78.4*; TROY NFkB inh: 14.4; TWEAK Fn14 block: -91.3; Shn3 3UTR inh: 88.6*; HIF-2a inh: 28.9

Results for c1ccc(Nc2ccccc2Nc2ccccn2)nc1 ?
EBV LMP1 NFkB: 2.6; MITF TRPM1 inh: 1.6; TROY NFkB inh: -47.4; TWEAK Fn14 block: -10.0; Shn3 3UTR inh: 12.0; HIF-2a inh: -9.0

How did CC1CCCCC1NC(=O)CCn1ccc2cc(S(=O)(=O)N3CCCC3)ccc21 (stereo not drawn) do in these assays?
EBV LMP1 NFkB: 3.8; MITF TRPM1 inh: -17.3; TROY NFkB inh: -21.2; TWEAK Fn14 block: 9.9; Shn3 3UTR inh: 3.3; HIF-2a inh: 7.2
